In the supplement of paper PMC8975748:
Structures can show the parent of a compound that is named as a salt. ± gives the standard deviation of the averaged measurements.

Columns and labels:
[1] = system: Saccharomyces cerevisiae BY4741 SeMeCo community; experiment: mean cell size (pixel area) (pixels); higher = larger cells; conditions: 10 µM; 24 h; SM minimal medium
Outline: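 A fluorescent Saccharomyces cerevisiae BY4741 community carrying four plasmids was used, with each plasmid complementing one auxotrophy and bearing a fluorescent marker. An overnight preculture at OD600 = 1.0 was diluted to OD600 = 0.3, and 70 µl went into 384-well plates acoustically predosed with drug (final 10 µM) in SM medium for 24 h. After paraformaldehyde fixation, cells were imaged by automated confocal microscopy and analysed in Harmony, giving the mean cell pixel area per well. Each value is the average of 3 replicates. Same SeMeCo high-content imaging drug screen: Selleck FDA-approved drugs at 10 µM, 24 h in SM medium, 384-well plates, 3 replicates.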

[2] = system: Saccharomyces cerevisiae BY4741 SeMeCo community; experiment: z-score of prototroph abundance vs DMSO median; higher = larger share of this subpopulation than in DMSO controls; conditions: 10 µM; 24 h; SM minimal medium; subpopulation (auxotrophy): Prototroph
Outline: (§1)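 Cells of a Saccharomyces cerevisiae BY4741 community, carrying four plasmids that each restored one auxotrophy and encoded a distinct fluorescent protein, were pre-grown overnight to OD600 1.0 and diluted to 0.3. A 70 µl volume was added to 384-well plates acoustically predosed with library drugs (10 µM final) and grown 24 h in minimal SM medium. After paraformaldehyde fixation, automated confocal microscopy was used, with single-auxotroph fluorescent strains for thresholds and autofluorescence correction. The abundance of each subpopulation was scored as a z-score against the vehicle-well median.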

[3] = system: Saccharomyces cerevisiae BY4741 SeMeCo community; experiment: z-score of subpopulation abundance vs DMSO median, subpopulation auxotrophic for M; higher = larger share of this subpopulation than in DMSO controls; conditions: 10 µM; 24 h; SM minimal medium; subpopulation (auxotrophy): M
Outline: as §1

[4] = system: Saccharomyces cerevisiae BY4741 SeMeCo community; experiment: z-score of subpopulation abundance vs DMSO median, subpopulation auxotrophic for L; higher = larger share of this subpopulation than in DMSO controls; conditions: 10 µM; 24 h; SM minimal medium; subpopulation (auxotrophy): L
Outline: as §1

[5] = system: Saccharomyces cerevisiae BY4741 SeMeCo community; experiment: z-score of subpopulation abundance vs DMSO median, subpopulation auxotrophic for U; higher = larger share of this subpopulation than in DMSO controls; conditions: 10 µM; 24 h; SM minimal medium; subpopulation (auxotrophy): U
Outline: as §1

[6] = system: Saccharomyces cerevisiae BY4741 SeMeCo community; experiment: z-score of subpopulation abundance vs DMSO median, subpopulation auxotrophic for H; higher = larger share of this subpopulation than in DMSO controls; conditions: 10 µM; 24 h; SM minimal medium; subpopulation (auxotrophy): H
Outline: as §1

[7] = system: Saccharomyces cerevisiae BY4741 SeMeCo community; experiment: z-score of subpopulation abundance vs DMSO median, subpopulation auxotrophic for LU; higher = larger share of this subpopulation than in DMSO controls; conditions: 10 µM; 24 h; SM minimal medium; subpopulation (auxotrophy): LU
Outline: as §1

[8] = system: Saccharomyces cerevisiae BY4741 SeMeCo community; experiment: z-score of subpopulation abundance vs DMSO median, subpopulation auxotrophic for LM; higher = larger share of this subpopulation than in DMSO controls; conditions: 10 µM; 24 h; SM minimal medium; subpopulation (auxotrophy): LM
Outline: as §1

[9] = system: Saccharomyces cerevisiae BY4741 SeMeCo community; experiment: z-score of subpopulation abundance vs DMSO median, subpopulation auxotrophic for UM; higher = larger share of this subpopulation than in DMSO controls; conditions: 10 µM; 24 h; SM minimal medium; subpopulation (auxotrophy): UM
Outline: as §1

[10] = system: Saccharomyces cerevisiae BY4741 SeMeCo community; experiment: z-score of subpopulation abundance vs DMSO median, subpopulation auxotrophic for HL; higher = larger share of this subpopulation than in DMSO controls; conditions: 10 µM; 24 h; SM minimal medium; subpopulation (auxotrophy): HL
Outline: as §1

[11] = system: Saccharomyces cerevisiae BY4741 SeMeCo community; experiment: z-score of subpopulation abundance vs DMSO median, subpopulation auxotrophic for HLU; higher = larger share of this subpopulation than in DMSO controls; conditions: 10 µM; 24 h; SM minimal medium; subpopulation (auxotrophy): HLU
Outline: as §1

[12] = system: Saccharomyces cerevisiae BY4741 SeMeCo community; experiment: z-score of subpopulation abundance vs DMSO median, subpopulation auxotrophic for HLM; higher = larger share of this subpopulation than in DMSO controls; conditions: 10 µM; 24 h; SM minimal medium; subpopulation (auxotrophy): HLM
Outline: as §1

[13] = system: Saccharomyces cerevisiae BY4741 SeMeCo community; experiment: z-score of subpopulation abundance vs DMSO median, subpopulation auxotrophic for HUM; higher = larger share of this subpopulation than in DMSO controls; conditions: 10 µM; 24 h; SM minimal medium; subpopulation (auxotrophy): HUM
Outline: as §1

[14] = system: Saccharomyces cerevisiae BY4741 SeMeCo community; experiment: z-score of subpopulation abundance vs DMSO median, subpopulation auxotrophic for LUM; higher = larger share of this subpopulation than in DMSO controls; conditions: 10 µM; 24 h; SM minimal medium; subpopulation (auxotrophy): LUM
Outline: as §1

[15] = system: Saccharomyces cerevisiae BY4741 SeMeCo community; experiment: z-score of subpopulation abundance vs DMSO median, subpopulation auxotrophic for HLUM; higher = larger share of this subpopulation than in DMSO controls; conditions: 10 µM; 24 h; SM minimal medium; subpopulation (auxotrophy): HLUM
Outline: as §1

[16] = system: Saccharomyces cerevisiae BY4741 SeMeCo community; experiment: z-score of subpopulation abundance vs DMSO median, subpopulation auxotrophic for HU; higher = larger share of this subpopulation than in DMSO controls; conditions: 10 µM; 24 h; SM minimal medium; subpopulation (auxotrophy): HU
Outline: as §1

[17] = system: Saccharomyces cerevisiae BY4741 SeMeCo community; experiment: z-score of subpopulation abundance vs DMSO median, subpopulation auxotrophic for HM; higher = larger share of this subpopulation than in DMSO controls; conditions: 10 µM; 24 h; SM minimal medium; subpopulation (auxotrophy): HM
Outline: as §1

Compound	mean cell size [1]	z-score of prototroph abundance [2]	z-score of subpopulation abundance [3]	z-score of subpopulation abundance [4]	z-score of subpopulation abundance [5]	z-score of subpopulation abundance [6]	z-score of subpopulation abundance [7]	z-score of subpopulation abundance [8]	z-score of subpopulation abundance [9]	z-score of subpopulation abundance [10]	z-score of subpopulation abundance [11]	z-score of subpopulation abundance [12]	z-score of subpopulation abundance [13]	z-score of subpopulation abundance [14]	z-score of subpopulation abundance [15]	z-score of subpopulation abundance [16]	z-score of subpopulation abundance [17]
CCCN[C@H]1CCc2nc(N)sc2C1 [Pramipexole]	12.3 ± 0.16	-0.22	-0.13	-0.15	0.72	-0.21	0.21	-0.62	0.05	0.63	0.75	0.06	0.71	0.35	0.18		
CC(=O)OCC[N+](C)(C)C [Acetylcholine iodide]	12.42 ± 0.1		-0.32	-0.73	0.13	-0.21	-0.57			-0.89	0.05	-1.52	-0.36	-1.27	-1.3	-0.12	
CN1CCN(CC(=O)N2c3ccccc3C(=O)Nc3cccnc32)CC1 [Pirenzepine dihydrochloride]	11.97 ± 0.054	0.72	-0.96	-0.62	-0.46	0.01	-0.44	-0.32	-0.76	-0.63	-0.21	-0.87	-0.75	-1.37			
CC[C@@H]1/C=C(\C)C[C@H](C)C[C@H](OC)[C@H]2O[C@@](O)(C(=O)C(=O)N3CCCC[C@H]3C(=O)O[C@H](/C(C)=C/[C@@H]3CC[C@H](Cl)[C@H](OC)C3)[C@H](C)[C@@H](O)CC1=O)[C@H](C)C[C@@H]2OC [Pimecrolimus]	11.6 ± 0.16	-1.82	1.75	3.91	-1.72	1.91	-0.41			4.57	1.88	2.14	0.94	4.36	2.63	-0.6	1.95
CCC(C)(Oc1ccc(C2(c3ccc(OC(C)(CC)C(=O)O)cc3)CCCCC2)cc1)C(=O)O (stereo not given) [Clinofibrate]	13.24 ± 0.13	0.14	0.41	-2.3	0.34	1.7	-0.18	-1.21	-2.08		0.73	2.85	-0.82	-1.09	0.45		
C[C@@H](O)[C@H]1C(=O)N2C(C(=O)O)=C(S[C@@H]3CN[C@H](CNS(N)(=O)=O)C3)[C@H](C)[C@H]12 [Doripenem Hydrate]	12.38 ± 0.092	0.39	-0.6	0.82	0.2	-0.3	0.22		-0.42	-0.25	-0.09	-0.78	-0.79	-0.2	-1.04		-0.76
N#Cc1ccc2[nH]cc(CCCCN3CCN(c4ccc5oc(C(N)=O)cc5c4)CC3)c2c1 [Vilazodone]	12.2 ± 0.28	0.6	0.28	0.06	-0.66	0	-0.57		-0.2	-0.17	0.77	0.08	-0.53	0.72	0.53	-0.93	-0.16
COCCOC(=O)C1=C(C)NC(C)=C(C(=O)OC(C)C)C1c1cccc([N+](=O)[O-])c1 (stereo not given) [Nimodipine]	12.31 ± 0.09	0.04	-0.26	0.55	0.32	-0.5	-0.12		0.69	-0.61	-0.01	-0.43	-0.42		-0.14	0.19	-0.32
Nc1nc(O)c2ncn(CCC(CO)CO)c2n1 [Penciclovir]	12.4 ± 0.4		-0.61	-0.31	0.53		0.58		0.66	-0.26	-0.33	-0.62	0.59	-0.73	-0.97	0.29	
O=C1Nc2ccccc2C1=O [Isatin]	12.3 ± 0.17	-0.13	-0.49	-0.04	0.43	0.05	0.53		0.51	-0.64	0.06	-1.17	0.2	-0.31	-0.52	0.91	-0.24
CCn1cc(C(=O)O)c(=O)c2ccc(C)nc21 [Nalidixic acid]	11.87 ± 0.1	1.23	-1.04	1.23	-0.51	-0.95	-0.49		-1.42		-0.15	-0.21	-1.86	-0.71	-0.59	-0.52	-1.62
Cc1cc(CC(C)CC(C)(C)C)n(O)c(=O)c1 (stereo not given) [Piroctone Olamine]	12 ± 0.34		0.45	1.41	1.32	3.62	2.47		6.25	14.6	20.3	39.5	30.2	16	16.6	31.8	24
COCC1=C(C(=O)OC(C)OC(=O)OC(C)C)N2C(=O)[C@@H](NC(=O)/C(=N\OC)c3csc(N)n3)[C@H]2SC1 (stereo not given in full) [Cefpodoxime proxetil]	12.25 ± 0.089		0.5	-0.07	0.51	-0.09	0.31		0.01		0.57	-0.08	0.76	0.36	0.35	0.99	0.76
CC[C@@H]1C(=O)OC[C@@H]1Cc1cncn1C [Pilocarpine HCl]	12.7 ± 0.26		0.65	0.16	-0.55	0.8	-0.22	0.75	-0.51	-0.15	-0.93	-0.18	-1.4	-0.76	-0.1		
Cc1nc(=O)c2cc(CN(C)c3ccc(C(=O)N[C@@H](CCC(=O)O)C(=O)O)s3)ccc2[nH]1 [Raltitrexed]	13.1 ± 0.36	1.91	0.3	-0.42	-1.11	-0.94	-1.62		-2.8	-0.37	-0.94	-0.97	-1.9	-2.16	-1.38	-2.1	-0.66
